In PubChem BioAssay (NCI) one finds growth data, which are given here for eight molecules.

What all share (test): NCI-60 one-dose screen, 48 h (100 = growth as untreated, 0 = no growth, -100 = all killed)
Holding throughout (settings): 10 µM unless noted

Test [1] deals with NCI-H23 lung.
Test [2] concerns NCI-H226 lung.
Test [3] relates to NCI-H322M lung.
Test [4] relates to HOP-62 NSCLC.
Test [5] deals with NCI-H460 lung.
Test [6] deals with HOP-92 NSCLC.
Test [7] has as its system NCI-H522 lung.
The subject of test [8] is A549/ATCC NSCLC.
In test [9] the test system is 786-0 renal.
Test [10] concerns COLO 205 colon.
For test [11], the system named is DU-145 prostate.
Test [12] relates to K-562 leukemia.
Test [13] concerns MALME-3M melanoma.
For test [14], the system named is MDA-MB-231 breast.
Test [15] deals with RXF 393 renal.
Test [16] has as its system SF-268 CNS.
Test [17] deals with SF-295 CNS.
Test [18] relates to SF-539 CNS.
Test [19] deals with UACC-257 melanoma.
The test system of test [20] is M14 melanoma.

Compounds without any hit were thinned out: in the full panel of roughly 83,000, 20% have a hit.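 Note: values are percent growth. 100 is the growth of untreated cells, values between 100 and 0 indicate rising inhibition; between -100 and 0 indicates cell death.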 Values without a mark were called inactive. The source made the active and inactive calls. How the source made its calls: active means growth percent below 10; inactive means the rest.

For `CC1CCc2cc(F)cc3c(=O)c(C(=O)O)cn1c23` (stereo not given), the growth in [1] was 91.5%; in test [2] it was 103%; in [3], 116%; in test [4], 106%; in test [5], 105%; in [6], 91.9%. Further, the growth is 110% in [7]; 104% in test [8]; 87.1% in test [9]; 104% in test [10]; 110% in [11]; 92.6% in test [12]. Besides, the growth in [13] is 99.9%; in [14], 82.8%; in [15], 108%; in test [16] it was 105%; in [17], 97.6%; in [18], 107%. In addition, the growth in test [19] is 101%; in test [20] it was 97.6%.
With `CN1CCN(C(=O)/C=C/c2ccc([N+](=O)[O-])o2)CC1`, the growth in test [1] was 98.1%; in test [2], 110%; in test [3], 111%; in test [4] it was 134%; in test [5] it was 91%; in test [6], 85.9%. Moreover, the growth was 4.39% (active) in test [7]; 53.8% in test [8]; 110% in test [9]; 76.2% in [10]; 92.6% in [11]; 86.6% in test [12]. Moreover, the growth is 22.6% in [13]; 87.8% in test [14]; -14.9% (active) in test [15]; 87.6% in [16]; 134% in test [17]; 107% in test [18]. Moreover, the growth in test [19] was 1.85% (active); in test [20], 92.4%.
As to `Nn1c(CN2CCN(c3cc4c(cc3F)c(=O)c(C(=O)O)cn4C3CC3)CC2)n[nH]c1=S`, the growth is 95.2% in test [1]; 107% in test [2]; 93.3% in test [3]; 96.4% in test [4]; 109% in test [5]; 116% in test [6]. Also, the growth is 85.8% in test [7]; 101% in test [8]; 97.3% in test [9]; 121% in test [10]; 107% in test [11]; 101% in test [12]. Moreover, the growth in test [13] was 94.6%; in [14] it was 107%; in test [15], 109%; in test [16] it was 95.9%; in test [17], 102%; in [18], 99.3%. Also, the growth in [19] was 111%; in test [20] it was 105%.
For `COC(=O)/C=C/C(=O)c1cc(C)cc(C)c1O`, the growth in [1] is 97.5%; in test [2] it was 102%; in [3], 101%; in test [4], 96.6%; in test [5], 111%; in test [6], 113%. Moreover, the growth is 92.9% in [7]; 98.6% in [8]; 100% in test [9]; 108% in [10]; 103% in [11]; 103% in test [12]. Besides, the growth in test [13] is 95.7%; in test [14], 114%; in [15] it was 116%; in test [16] it was 95.9%; in [17] it was 93.5%; in test [18] it was 99.5%. The growth in test [19] was 99.8%; in test [20], 102%.
In the case of `COc1ccc(/C=C/C(=O)c2ccc(Oc3ncnc4ccccc34)cc2)cc1OC`, the growth is 81.9% in [1]; 80.2% in test [2]; 76.1% in test [3]; 87.7% in test [4]; 88.4% in test [5]; 84.6% in test [6]. Besides, the growth in test [7] was 53.5%; in test [8], 59.2%; in [9], 82.4%; in test [10], 85.4%; in [11], 61.9%; in [12] it was 9.19% (active). Besides, the growth in [13] is 77.5%; in test [14] it was 81.6%; in [15] it was 88.1%; in test [16] it was 74.8%; in test [17], 85.7%; in test [18] it was 73.5%. The growth is 93.8% in test [19] and 64.3% in test [20].
On to `CC(=O)N1N=C2N(Cc3ccccc3)C(=O)c3c(sc4c3CCCC4)N2C1c1cn(-c2ccccc2)nc1-c1ccc(Cl)cc1` (stereo not given), for which the growth in test [1] is 88.6%; in test [2], 91.9%; in test [3] it was 97.9%; in test [4] it was 98.6%; in test [5], 111%; in test [6] it was 81%. Further, the growth was 101% in [7]; 95.9% in [8]; 92.6% in test [9]; 101% in test [10]; 112% in test [11]; 93.4% in [12]. In addition, the growth is 99.9% in test [13]; 99.1% in [14]; 101% in test [15]; 100% in test [16]; 109% in test [17]; 92.6% in [18]. For the same molecule, the growth in [19] was 113%; in test [20], 100%.
Take `COc1cc(-c2nc3sc(C)cn3c2/C=C2\C(=O)Nc3ccccc32)c(Br)c(OC)c1OC`: the growth in [1] was 74.4%; in test [2], 80.1%; in test [3], 55.8%; in [4], 26%; in test [5], 8.76% (active); in test [6], 44.2%. The growth is -10.6% (active) in test [7]; 50.3% in [8]; 22.9% in test [9]; 52.7% in test [10]; 46.9% in [11]; 9.97% (active) in test [12]. The growth in test [13] was 26.3%; in test [14] it was 79.4%; in test [15], 13.4%; in [16], 54.1%; in [17] it was 21.8%; in [18], 11.8%. The growth in test [19] was 79.4%; in [20], 22.2%.
In the case of `O=C(NCCNc1nccc(-c2c(-c3cccc(O)c3)nc3sccn23)n1)c1cc(N2CCOCC2)cc(C(F)(F)F)c1`, the growth in test [1] is 106%; in test [2], 106%; in [3] it was 107%; in [4], 136%; in test [5], 96.2%; in test [6] it was 87.7%. For the same molecule, the growth in test [7] was 78.6%; in [8], 88.6%; in test [9], 86.6%; in [10] it was 32.7%; in [11], 110%; in [12], 70.7%. Besides, the growth in [13] is 3.04% (active); in test [14], 74.1%; in test [15], 77.8%; in [16] it was 102%; in test [17], 84.4%; in [18], 101%. Also, the results for the growth in [19] and in [20] were 16.7% and 22.4%, respectively.
